These results are taken from article PMC3218832.

What all share (test): protein binding microarray; high values mean tight binding
Conditions in all cases: dsDNA, one strand shown

The target of experiment [1] is RELARELA (p65 homodimer) (Homo sapiens, UniProt Q04206 1-307).
The target in experiment [2] is p50p50 homodimer (Homo sapiens, UniProt P19838 7-356).
In experiment [3] the target is T1, p52p52 homodimer (Homo sapiens, UniProt Q00653 4-332).
T1 sequence: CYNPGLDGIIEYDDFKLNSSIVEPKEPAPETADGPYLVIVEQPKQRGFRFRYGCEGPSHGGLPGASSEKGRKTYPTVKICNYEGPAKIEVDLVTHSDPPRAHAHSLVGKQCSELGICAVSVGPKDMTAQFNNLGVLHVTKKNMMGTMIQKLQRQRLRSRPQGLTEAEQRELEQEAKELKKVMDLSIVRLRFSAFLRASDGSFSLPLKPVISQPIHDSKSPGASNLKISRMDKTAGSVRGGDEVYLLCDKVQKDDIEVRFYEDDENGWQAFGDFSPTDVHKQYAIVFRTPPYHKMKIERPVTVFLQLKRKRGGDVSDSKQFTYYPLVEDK

The target of experiment [4] is RELA (p65) subunit of heterodimer;p50 subunit (Homo sapiens;Homo sapiens, UniProt Q04206;P19838 1-307;7-356).
RELA (p65) subunit of heterodimer;p50 subunit, sequence (Q04206 1-307, chain 1 of 2): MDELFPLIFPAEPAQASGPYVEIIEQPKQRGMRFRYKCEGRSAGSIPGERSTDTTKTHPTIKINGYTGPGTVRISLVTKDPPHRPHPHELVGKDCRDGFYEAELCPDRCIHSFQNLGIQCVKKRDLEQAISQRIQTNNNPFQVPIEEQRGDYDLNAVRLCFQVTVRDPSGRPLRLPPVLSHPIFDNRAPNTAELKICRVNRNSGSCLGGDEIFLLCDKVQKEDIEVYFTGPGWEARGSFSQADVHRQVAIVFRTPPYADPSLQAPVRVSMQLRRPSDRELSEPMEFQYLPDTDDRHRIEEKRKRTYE
RELA (p65) subunit of heterodimer;p50 subunit, sequence (P19838 7-356, chain 2 of 2): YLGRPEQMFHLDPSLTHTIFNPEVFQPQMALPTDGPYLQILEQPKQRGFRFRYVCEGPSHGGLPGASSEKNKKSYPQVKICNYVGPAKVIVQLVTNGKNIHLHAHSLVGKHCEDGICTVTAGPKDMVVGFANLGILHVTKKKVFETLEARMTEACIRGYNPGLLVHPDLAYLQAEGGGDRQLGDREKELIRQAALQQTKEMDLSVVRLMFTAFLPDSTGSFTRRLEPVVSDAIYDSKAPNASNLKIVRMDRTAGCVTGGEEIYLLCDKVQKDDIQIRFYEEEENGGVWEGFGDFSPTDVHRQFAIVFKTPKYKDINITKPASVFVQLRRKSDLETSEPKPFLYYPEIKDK
Experiment [5] addresses RELA (p65) subunit of heterodimer;p52 subunit (Homo sapiens;Homo sapiens, UniProt Q04206;Q00653 1-307;4-332).
The target of experiment [6] is RELB subunit;p50 subunit (Homo sapiens;Homo sapiens, UniProt Q01201;P19838 120-401;7-356).
The target of experiment [7] is T2, RELB subunit;p52 subunit (Homo sapiens;Homo sapiens, UniProt Q01201;Q00653 120-401;4-332).
T2 sequence 1: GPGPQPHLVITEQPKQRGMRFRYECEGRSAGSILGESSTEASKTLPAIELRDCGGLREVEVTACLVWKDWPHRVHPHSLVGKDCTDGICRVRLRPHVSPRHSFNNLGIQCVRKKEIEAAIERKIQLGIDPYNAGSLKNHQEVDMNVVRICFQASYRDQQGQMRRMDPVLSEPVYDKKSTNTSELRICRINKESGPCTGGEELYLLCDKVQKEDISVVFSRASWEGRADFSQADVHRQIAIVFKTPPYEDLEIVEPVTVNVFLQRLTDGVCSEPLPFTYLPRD
T2 sequence 2: T1 sequence

The target of experiment [8] is C-Rel subunit;p50 subunit (Homo sapiens;Homo sapiens, UniProt Q04864;P19838 1-285;7-356).
Experiment [9] addresses T3, C-Rel subunit;p52 subunit (Homo sapiens;Homo sapiens, UniProt Q04864;Q00653 1-285;4-332).
T3 sequence 1: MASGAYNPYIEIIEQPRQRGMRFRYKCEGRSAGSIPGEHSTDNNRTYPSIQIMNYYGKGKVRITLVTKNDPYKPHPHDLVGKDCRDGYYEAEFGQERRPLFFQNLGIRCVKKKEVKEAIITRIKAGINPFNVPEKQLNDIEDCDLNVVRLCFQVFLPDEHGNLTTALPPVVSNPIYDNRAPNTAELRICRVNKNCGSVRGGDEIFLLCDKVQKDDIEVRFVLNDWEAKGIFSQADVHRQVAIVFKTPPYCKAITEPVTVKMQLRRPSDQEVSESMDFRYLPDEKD
T3 sequence 2: T1 sequence

p50p50 homodimer, sequence (P19838 7-356): as the sequence (P19838 7-356, chain 2 of 2) above
RELARELA (p65 homodimer), sequence (Q04206 1-307): as the sequence (Q04206 1-307, chain 1 of 2) above

With CAATAGCCCCT, the binding signal in experiment [1] is -0.581 z-score; in [2], 1.17 z-score; in experiment [3], 0.673 z-score; in [4], 0.506 z-score; in [5], 0.808 z-score; in [6], 0.574 z-score. The figures for the binding signal in experiment [7], in [8] and in experiment [9] were 0.89 z-score, 0.189 z-score and 0.555 z-score, respectively.

For the sequence CGAGTCCCCCT, the binding signal in [1] was -0.0442 z-score; in experiment [2] it was 1.47 z-score; in experiment [3] it was 1.11 z-score; in [4] it was 1.66 z-score; in experiment [5], 1.39 z-score; in experiment [6] it was 1.68 z-score. For the same sequence, the binding signal in [7] came to 2.08 z-score; in [8], 1.47 z-score; in experiment [9], 1.15 z-score.

On to AAGAGAGCCCC, for which the binding signal in experiment [1] was -0.68 z-score; in experiment [2] it was 0.339 z-score; in experiment [3] it was 0.122 z-score; in experiment [4] it was 0.109 z-score; in experiment [5] it was -0.015 z-score; in experiment [6], -0.0342 z-score. The binding signal is -0.125 z-score in [7], 0.0932 z-score in [8] and 0.00397 z-score in [9].

For AAGAACACCCC, the binding signal in experiment [1] was -0.22 z-score; in experiment [2], 0.317 z-score; in [3] it was 0.0847 z-score; in [4] it was 0.107 z-score; in experiment [5], 0.232 z-score; in experiment [6] it was 0.176 z-score. In addition, the binding signal amounted to 0.504 z-score in [7], 0.232 z-score in experiment [8] and 0.274 z-score in experiment [9].

Turning to AAGTGTTCCCC, the binding signal is 0.872 z-score in experiment [1]; 0.916 z-score in experiment [2]; 0.928 z-score in experiment [3]; 1.24 z-score in [4]; 0.915 z-score in experiment [5]; 1.13 z-score in [6]. Besides, the binding signal came to 1.14 z-score in experiment [7], 1.33 z-score in [8] and 0.844 z-score in [9].

Consider CAGAAAGTCCT, for which the binding signal was 1.03 z-score in experiment [1]; -0.724 z-score in [2]; -0.508 z-score in experiment [3]; -0.351 z-score in experiment [4]; -0.61 z-score in [5]; -0.693 z-score in experiment [6]. The binding signal in [7] is -0.785 z-score; in experiment [8], -0.362 z-score; in experiment [9], -0.371 z-score.

Regarding CAGGTCATCCT, the binding signal in [1] was -0.599 z-score; in experiment [2], -1.84 z-score; in [3] it was -0.537 z-score; in experiment [4] it was -1.21 z-score; in experiment [5], -1.08 z-score; in experiment [6] it was -1.24 z-score. Moreover, the figures for the binding signal in experiment [7], in [8] and in experiment [9] were -0.916 z-score, -1.52 z-score and -1.02 z-score, respectively.

For AAGTACCTCCT, the binding signal in [1] was 0.111 z-score; in experiment [2], 0.67 z-score; in experiment [3], 0.0441 z-score; in experiment [4], 0.737 z-score; in experiment [5], -0.123 z-score; in experiment [6], 0.852 z-score. For the same sequence, the binding signal in experiment [7] is 0.227 z-score; in experiment [8] it was 0.224 z-score; in experiment [9], -0.202 z-score.

Take GAATAAGTCCC: the binding signal in experiment [1] is 0.563 z-score; in experiment [2], 1.13 z-score; in experiment [3], 0.974 z-score; in experiment [4], 1.43 z-score; in experiment [5] it was 0.993 z-score; in [6], 1.38 z-score. In addition, the binding signal is 1.13 z-score in experiment [7], 1.03 z-score in experiment [8] and 0.676 z-score in [9].

Regarding AGAAACGTCCT, the binding signal was -0.192 z-score in experiment [1]; -1.17 z-score in [2]; -0.534 z-score in experiment [3]; -0.997 z-score in experiment [4]; -0.794 z-score in [5]; -0.947 z-score in experiment [6]. Moreover, the values for the binding signal in experiment [7], in experiment [8] and in [9] were -0.798 z-score, -1.13 z-score and -0.812 z-score, respectively.

For AAGTATTCCCT, the binding signal is 0.729 z-score in experiment [1]; 0.846 z-score in experiment [2]; 0.794 z-score in experiment [3]; 0.606 z-score in experiment [4]; 0.612 z-score in [5]; 0.683 z-score in experiment [6]. The figures for the binding signal in experiment [7], in experiment [8] and in experiment [9] were 0.852 z-score, 0.812 z-score and 0.523 z-score, respectively.

For AGATGGTTCCT, the binding signal in experiment [1] was -0.148 z-score; in [2], -2.29 z-score; in experiment [3], -0.605 z-score; in [4], -0.843 z-score; in [5], -0.727 z-score; in [6], -0.879 z-score. For the same sequence, the results for the binding signal in experiment [7], in [8] and in [9] were -0.835 z-score, -1.36 z-score and -0.824 z-score, respectively.

For GAGTTTCTCCT, the binding signal in experiment [1] was -0.323 z-score; in [2] it was -1.49 z-score; in experiment [3] it was -0.546 z-score; in [4], -0.596 z-score; in [5], -0.78 z-score; in experiment [6] it was -0.911 z-score. The binding signal is -0.855 z-score in experiment [7], -0.907 z-score in [8] and -0.692 z-score in experiment [9].

In the case of AGATATTCCCC, the binding signal in [1] is 1.8 z-score; in [2], 1.31 z-score; in [3], 2.2 z-score; in [4], 2.03 z-score; in experiment [5] it was 1.99 z-score; in experiment [6], 1.8 z-score. Also, the binding signal in experiment [7] stood at 1.96 z-score; in experiment [8], 1.64 z-score; in experiment [9], 1.71 z-score.

On to AAAAATCCCCT, for which the binding signal in experiment [1] was 2.27 z-score; in [2], 1.6 z-score; in [3], 3.18 z-score; in [4], 2.55 z-score; in experiment [5], 2.84 z-score; in experiment [6] it was 3.22 z-score. In addition, the binding signal in experiment [7] turned out to be 2.88 z-score; in [8], 2.19 z-score; in experiment [9] it was 3.19 z-score.
